In PubChem BioAssay AID2314 (National Center for Advancing Translational Sciences (NCATS), 2010) one finds max response data, which are given here for 93 compounds.

Several values for one entry are separate records, joined by “and”; a condition that tells them apart may be missing. Equal values may be shown once. The whole screen tested about 300,000 compounds, of which about 37,000 (12%) were called active. No stated cut-off is given here; in the data, active means max response mostly above about 13% (no sharp cut-off); inactive means mostly below about 14%. The list comes from a sample in which actives are over-represented; it also holds similar structures and randomly drawn compounds.

This test is described as follows: Cycloheximide Counterscreen for Small Molecule Inhibitors of Shiga Toxin. Further: read at 38.3 µM for the half of the compounds with a filed dose; 0% is about no effect. The following applies: cell reporter, cycloheximide protein synthesis inhibition counterscreen; active compounds read high.
In the case of `CCOc1ccc(C(=O)NC(=S)Nc2ccc(NC(=O)C(C)C)cc2)cc1[N+](=O)[O-]`, the max response is -1.26% (inactive).
For `COc1ccccc1C(=O)N(Cc1ccc(C)o1)C1CCS(=O)(=O)C1` (stereo not drawn), the max response is 1.49% (inactive).
Turning to `Cn1c(-c2ccc(F)cc2)cnc1SCC(=O)NNC(=O)Cc1ccccc1`, the max response is -0.376% (inactive).
As to `O=C(CCC1CCCN(Cc2ccc(O)c(Cl)c2)C1)NCc1ccccc1F` (stereo not drawn), the max response was -1.08% (inactive).
Take `Cc1cc(-c2n[nH]c(=S)n2/N=C/c2ccco2)n[nH]1`: the max response was 0.979% (inactive).
Regarding `Cc1cc(O)cc(O)c1C(=O)Cc1cnn(-c2ccccc2)c1`, the max response is 14% (inactive).
In the case of `COc1cccc2sc(Nc3nc(C)c(C(C)=O)s3)nc12`, the max response is 16.2% (active).
To `CCCn1c(C2CCCN2c2nc(-c3ccc(C)cc3)cs2)nc2cc(Cl)c(N3CCCCC3)cc21` (stereo not drawn) belongs 2.93% (inactive).
Take `Cc1ccccc1Nc1nc(N)nc(CN2CCN(c3ccccn3)CC2)n1`: the max response was 0.552% (inactive).
As to `CCCCCOC(=O)NCCOC(=O)Nc1ccc(C(=O)OCC)cc1`, the max response was -1.37% (inactive).
For the compound `O=C(N/N=C/c1ccc(OC(=O)c2ccccc2Cl)cc1)c1ccc(O)cc1`, the max response is -3.06% (inactive).
As to `COc1cc(CN2CCC(C(N)=O)CC2)ccc1OCc1ccccc1`, the max response was 34.9% (active).
On to `CCC(C)(C)C1CCC(=NNC(=O)c2ccc(Br)o2)CC1` (stereo not drawn), for which the max response is 44.3% (active).
With `CC(=O)Nc1ccc(S(=O)(=O)N2CCC(NC(=O)c3ccccc3)CC2)cc1`, the max response is -2% (inactive).
In the case of `COc1ccc(-c2c(C)cc3oc(=O)cc(-c4ccccc4)c3c2C)cc1C=O`, the max response was 19.9% (inactive).
For the compound `O=C(O)c1cccc(N2C(=O)Nc3ccccc3N2O)c1`, the max response was 24.6% (active).
As to `COc1ccc(CCNc2cc(C)nc3c(-c4ccc(Cl)cc4)c(C)nn23)cc1OC`, the max response is -1.95% (inactive).
Consider `CC(C)=C1SC(N2CCN(c3ccc(C)c(Cl)c3)CC2)=NC1=O`, for which the max response is -1.62% (inactive).
As for `CCn1nnnc1SCC(=O)c1ccc(C)cc1C`, the max response is 56.3% (active).
Next, `COc1ccc(CCNC(=O)NS(=O)(=O)c2ccc(C)cc2)cc1OC`: -2.33% (inactive).
Next, `Cc1nc(-c2ccccc2)sc1-c1nc(-c2ccccc2)ncc1S(=O)(=O)c1ccccc1`: 1.01% (inactive).
In the case of `COc1ccccc1NC(=O)C(C)OC(=O)CC1CCCC1` (stereo not drawn), the max response was 0.793% (inactive).
As to `NC(=O)c1ccsc1NC(=O)c1ccco1`, the max response was 12.2% (inactive).
For the compound `O=c1c2cc(Br)ccc2nc(-c2cccc(Cl)c2)n1O`, the max response was -6.07% (inactive).
To `CCCCn1c(O)c(C(CC)=NCc2ccco2)c(=O)[nH]c1=O` belongs -4.03% (inactive).
Consider `Cc1cc(-c2csc(N)n2)c(C)n1-c1ccccc1`, for which the max response was 28.2% (inactive).
As for `Nc1nc(SCC(=O)NCCN2CCOCC2)nc2sc3c(c12)CCC3`, the max response was -2.27% (inactive).
As to `O=C(Cc1ccccc1Cl)N1CCOCC1`, the max response is -3.01% (inactive).
`CCOC(=O)c1cccc(NS(=O)(=O)c2c(C(=O)N3CCCCCC3)c(C)n(C)c2C)c1`: the max response was 1.94% (inactive).
Take `Cc1nc2cc(NCc3cccs3)ccc2n1C`: the max response was 51.1% (active).
As to `COc1cccc(NC(=O)CS(=O)(=O)c2cn(CC(=O)N3CCOCC3)c3ccccc23)c1`, the max response is -5.36% (inactive).
On to `O=C(CCS(=O)(=O)c1ccc(Br)cc1)NCCc1ccc(Cl)cc1`, for which the max response is -3.3% (inactive).
Turning to `C[C@H](NC(=O)c1nc[nH]c1C(=O)NCC(=O)OC(C)(C)C)c1ccccc1`, the max response was 3.3% (inactive).
For the compound `Cc1cc(C)cc(NS(=O)(=O)Cc2ccccc2)c1`, the max response was 2.71% (inactive).
Turning to `CCc1ccc(S(=O)(=O)Nc2cc3c(cc2N2CCCCC2)n(C)c(=O)c(=O)n3C)cc1`, the max response is 3.05% (inactive).
Turning to `OC(c1nnc(-c2ccccc2)o1)c1cccs1` (stereo not drawn), the max response was 76.9% (active).
To `COc1ccc(C(=O)C2CCCN(Cc3cccn3-c3ccccn3)C2)c(C)c1` (stereo not drawn) belongs -2.02% (inactive).
On to `COC(=O)c1ccccc1SC1CC(=O)N(c2cccc(C)c2)C1=O` (stereo not drawn), for which the max response was -2.47% (inactive).
With `COc1ccc(CC(=O)Nc2ccc3c(c2)CCC3)cc1S(=O)(=O)N1CCOCC1`, the max response is 1.02% (inactive).
With `CC1CN(CCCOc2ccccc2-c2ccccc2)CC(C)O1` (stereo not drawn), the max response is -3.01% (inactive).
Next, `Cc1ccc(-c2csc(NC(=O)c3cnccn3)n2)cc1C`: 1.6% (inactive).
Regarding `Cc1ccccc1NC(=O)CSc1ccc2nnc(-c3ccccn3)n2n1`, the max response was -1.54% (inactive).
Next, `Cc1cccc(-n2c(C)cc(/C=N\NC(=O)c3cccs3)c2C)c1`: 56.1% (active); `Cn1ccnc1SCC(=O)Nc1ccc2c(c1)OCCO2`: 18% (inactive); `CCn1c2ccccc2c2cc(NC(=O)C/C(C)=N/NC(=O)c3ccccc3N)ccc21`: 39.3% (active).
With `O=C(CCOc1ccccc1)NCc1ccccc1`, the max response was -2.09% (inactive).
As to `COc1cccc(C(=O)NNC(=O)c2ccccc2Br)c1`, the max response was -3.22% (inactive).
As to `COc1ccccc1NC(=S)N1CCN(C(c2ccccc2)c2ccccc2)CC1`, the max response is -1.77% (inactive).
`Brc1ccc(-c2nn[nH]n2)cc1`: the max response is 9.02% (inactive).
Turning to `O=C(C1CCN(S(=O)(=O)Cc2ccccc2)CC1)N1CCCc2ccccc21`, the max response is 11.2% (inactive).
On to `CC(=O)Nc1ccc(N2C(=O)CC(Sc3nccc(C)n3)C2=O)cc1` (stereo not drawn), for which the max response is -0.348% (inactive).
For the compound `CC1CCC2CCCCC2N1C(=O)c1cc([N+](=O)[O-])cc([N+](=O)[O-])c1` (stereo not drawn), the max response was 10.4% (inactive).
For the compound `O=C(CN1CCN(c2ccc(F)cc2)CC1)Nc1cccc(C(F)(F)F)c1`, the max response is 11.8% (inactive).
For the compound `CN1CCN(NC(=O)c2ccc(S(=O)(=O)N3CCCCCC3)cc2)CC1`, the max response was -2.75% (inactive).
On to `Cc1ccc(Cn2cc(C(=O)NN)c(=O)c3ccc(F)cc32)cc1`, for which the max response was -3.85% (inactive).
Regarding `CCN(CC)S(=O)(=O)c1cccc(C(=O)Nc2ccccc2)c1`, the max response is 17.1% (active).
To `COc1ccccc1C1/C(=C(/O)c2ccc(OC(C)C)cc2)C(=O)C(=O)N1c1cc(C)on1` (stereo not drawn) belongs -2.72% (inactive); to `O=S(=O)(Nc1nccs1)c1ccc2c(c1)OCCO2`, 13.4% (inactive).
For `COc1ccccc1C(=O)N1CCN=C1SCc1cccnc1`, the max response was 0.58% (inactive).
As for `O=C(O)CSc1nnc(-c2ccc3c(c2)OCO3)n1-c1ccccc1`, the max response is 12.9% (inactive).
For `CCSc1nsc(NC(=O)Nc2cccc(C(C)=O)c2)n1`, the max response was 47.8% (active).
Next, `Cc1ccc(S(=O)(=O)N2CCN(C(=O)COC(=O)c3c(C)noc3C)CC2)c(C)c1`: -2.98% (inactive).
In the case of `COc1ccc(-c2oc3ncnc(NCCCO)c3c2-c2ccc(OC)cc2)cc1`, the max response was -2.49% (inactive).
To `CCn1nc(C)c(CN2CCN(Cc3ccc(OC)c(C)c3C)C(CCO)C2)c1C` (stereo not drawn) belongs -1.08% (inactive); to `Cc1cc(-c2ccccc2)nc(N2CCC(C(=O)NC34CC5CC(CC(C5)C3)C4)CC2)n1`, 27.8% (active); to `CCN(CC)C(=O)CC1(c2ccccc2OC)CCOC(C(C)C)C1` (stereo not drawn), -2.61% (inactive).
`Cc1cc(=O)[nH]c(SCC(=O)N2c3ccccc3CC2C)n1` (stereo not drawn): the max response was 1.01% (inactive).
To `CCN(CC)CCC(c1cc(OC)c(OC)c(OC)c1)c1c(OC)cc(OC)c2c(-c3ccccc3)cc(=O)oc12` (stereo not drawn) belongs -8.53% (inactive) and -14.6% (inactive).
Consider `CSCC[C@H](NC(=O)N1CCn2c1nc1ccccc12)C(=O)NCc1ccc2c(c1)OCO2`, for which the max response was 0.519% (inactive).
Take `N#C/C(=C/c1ccc(-c2ccccc2[N+](=O)[O-])o1)C(=O)NCCN1CCCCC1`: the max response is 2.31% (inactive).
Consider `CCOC(=O)C(C)Oc1cccc2c(=O)n(CC(=O)NCCc3ccc(OC)c(OC)c3)ccc12` (stereo not drawn), for which the max response was -2.75% (inactive).
Turning to `CCOc1ccc(CN(C)C(=O)c2ccc(=O)[nH]c2)cc1`, the max response is -4.67% (inactive).
Regarding `CC(=O)Nc1ccc(-c2csc(NC(=O)Nc3ccccc3)n2)cc1`, the max response was 10.8% (inactive).
Consider `C=CCc1c(C)nc2cc(-c3ccccc3)[nH]n2c1=O`, for which the max response is 37% (active).
On to `CCCCOc1ccc(-c2nnc(-c3ccco3)o2)cc1`, for which the max response is 28.1% (active).
Next, `O=C(CSc1nc(C2CC2)nc2ccccc12)Nc1ccc2c(c1)OCCO2`: 1.1% (inactive).
Next, `CC(=O)NC(CC(=O)O)c1ccc(F)cc1` (stereo not drawn): -1.3% (inactive).
As for `Cc1cc(/C=C2/C(=N)N3C(=NC2=O)SN=C3S(C)(=O)=O)c(C)n1-c1ccccc1`, the max response is 28.8% (active).
On to `COc1ccc(C(=O)/C=C/c2ccc(OC3CSC3)cc2)cc1`, for which the max response is -1.52% (inactive).
Take `Cc1ccnc(NC(=O)Cn2ccc([N+](=O)[O-])n2)c1`: the max response is -1.7% (inactive).
With `O=C(NCc1ccco1)/C(=C/c1cccc([N+](=O)[O-])c1)NC(=O)c1ccco1`, the max response is 1.87% (inactive).
Regarding `Cn1sc(NC(=O)c2ccccc2)nc1=O`, the max response was 9.66% (inactive).
To `C=Cc1ccc(C(=O)N2CCCC(CCC(=O)N3CCN(c4ccccn4)CC3)C2)cc1` (stereo not drawn) belongs -3.56% (inactive); to `Nc1c(NCCc2ccccc2)c2ccccc2oc1=O`, 23.7% (active); to `CC(C)(C)NC(=O)CSc1nnc(NC(=O)CCc2ccccc2)s1`, -0.182% (inactive).
To `CCN(CC)S(=O)(=O)c1ccc(N2CCOCC2)c(NC(=O)C2CSC3(C)CCC(=O)N23)c1` (stereo not drawn) belongs 10.5% (inactive).
As for `CC(C)=NN1C(=O)c2ccccc2NC1(C)C`, the max response is 37.9% (active).
To `Cc1ccccc1CSc1nnc(-c2cccnc2)n1N` belongs 16.2% (inactive); to `COc1ccccc1C1=Nc2cccc3cccc(c23)N1`, -1.72% (inactive).
Take `Cn1c(SCC(=O)N2CCCC2)nnc1-c1cccs1`: the max response is 11.6% (inactive).
Next, `CCCCCCOc1ccc(OC(=O)c2cccnc2)cc1`: 14.6% (inactive); `Cc1cc(NC(=O)COc2ccc(Cl)cc2Cl)n(CCC#N)n1`: 43.5% (active).
Consider `O=C(CSc1ncnc2c1oc1ccccc12)NC1CCCC1`, for which the max response is 13.3% (active).
